Laboratory results from ChEMBL document CHEMBL1961873, “Compounds: GSK PKIS; Assays: Nanosyn kinase panel” (2012).

Legend:
[1] = target: T1, Inhibitor of nuclear factor kappa-B kinase subunit epsilon (Homo sapiens) (UniProt Q14164); conditions: at 1 µM;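 further: reported values are averaged percent inhibition figures against human IKKε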
T1 sequence (whole entry): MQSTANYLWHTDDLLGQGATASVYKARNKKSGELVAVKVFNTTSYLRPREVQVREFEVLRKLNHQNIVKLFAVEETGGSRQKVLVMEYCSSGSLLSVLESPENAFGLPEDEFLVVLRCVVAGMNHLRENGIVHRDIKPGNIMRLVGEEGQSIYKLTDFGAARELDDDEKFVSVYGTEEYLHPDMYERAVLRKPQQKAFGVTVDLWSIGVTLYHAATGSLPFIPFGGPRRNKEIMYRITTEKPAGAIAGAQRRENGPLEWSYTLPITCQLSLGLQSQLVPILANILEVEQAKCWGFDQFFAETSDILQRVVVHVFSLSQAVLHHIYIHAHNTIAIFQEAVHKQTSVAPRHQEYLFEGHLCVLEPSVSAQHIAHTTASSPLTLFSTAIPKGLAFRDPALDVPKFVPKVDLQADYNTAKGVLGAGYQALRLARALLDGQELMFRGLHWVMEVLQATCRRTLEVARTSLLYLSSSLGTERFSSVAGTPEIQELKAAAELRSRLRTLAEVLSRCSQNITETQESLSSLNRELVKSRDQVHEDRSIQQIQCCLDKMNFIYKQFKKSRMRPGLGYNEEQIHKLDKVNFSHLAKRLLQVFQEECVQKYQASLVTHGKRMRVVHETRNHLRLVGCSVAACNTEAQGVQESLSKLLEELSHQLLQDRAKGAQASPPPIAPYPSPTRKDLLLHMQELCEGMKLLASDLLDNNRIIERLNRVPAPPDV

[2] = target: T2, Serine/threonine-protein kinase Nek1 (Homo sapiens) (UniProt Q96PY6); conditions: at 0.1 µM
T2 sequence (whole entry): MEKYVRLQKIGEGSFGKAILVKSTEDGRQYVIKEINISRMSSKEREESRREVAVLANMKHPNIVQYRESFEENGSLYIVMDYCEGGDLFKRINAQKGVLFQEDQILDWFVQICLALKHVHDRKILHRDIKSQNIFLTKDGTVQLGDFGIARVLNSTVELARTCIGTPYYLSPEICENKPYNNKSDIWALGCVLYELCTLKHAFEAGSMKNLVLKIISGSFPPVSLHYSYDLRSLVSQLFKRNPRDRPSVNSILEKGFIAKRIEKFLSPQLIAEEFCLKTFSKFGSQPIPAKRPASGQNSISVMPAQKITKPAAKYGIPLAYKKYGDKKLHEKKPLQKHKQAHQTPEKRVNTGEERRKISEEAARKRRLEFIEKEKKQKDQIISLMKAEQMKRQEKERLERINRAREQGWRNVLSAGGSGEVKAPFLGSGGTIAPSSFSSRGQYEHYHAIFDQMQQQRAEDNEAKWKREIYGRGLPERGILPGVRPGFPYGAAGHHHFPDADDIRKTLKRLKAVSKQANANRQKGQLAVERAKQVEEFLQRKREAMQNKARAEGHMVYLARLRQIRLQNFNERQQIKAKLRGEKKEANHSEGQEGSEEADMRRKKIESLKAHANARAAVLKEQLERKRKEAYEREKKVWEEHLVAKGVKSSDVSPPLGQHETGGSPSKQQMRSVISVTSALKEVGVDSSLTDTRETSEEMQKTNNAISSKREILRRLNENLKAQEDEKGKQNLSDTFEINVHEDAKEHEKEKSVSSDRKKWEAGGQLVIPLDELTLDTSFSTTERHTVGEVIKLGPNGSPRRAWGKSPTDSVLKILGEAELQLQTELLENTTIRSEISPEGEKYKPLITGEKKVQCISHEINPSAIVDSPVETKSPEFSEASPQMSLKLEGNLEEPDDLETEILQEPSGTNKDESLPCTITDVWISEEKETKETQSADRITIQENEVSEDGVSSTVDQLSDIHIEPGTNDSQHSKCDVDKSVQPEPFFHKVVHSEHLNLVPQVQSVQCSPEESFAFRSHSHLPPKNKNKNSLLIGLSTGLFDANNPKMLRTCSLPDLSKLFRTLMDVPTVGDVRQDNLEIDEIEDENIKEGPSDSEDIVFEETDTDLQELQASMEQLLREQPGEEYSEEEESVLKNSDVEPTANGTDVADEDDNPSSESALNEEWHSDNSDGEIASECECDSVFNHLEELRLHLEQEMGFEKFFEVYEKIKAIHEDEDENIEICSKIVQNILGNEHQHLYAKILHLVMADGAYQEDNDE

[3] = target: T2, Serine/threonine-protein kinase Nek1 (Homo sapiens); conditions: at 1 µM
[4] = target: T3, Serine/threonine-protein kinase Nek2 (Homo sapiens) (UniProt P51955); conditions: at 0.1 µM
T3 sequence (whole entry): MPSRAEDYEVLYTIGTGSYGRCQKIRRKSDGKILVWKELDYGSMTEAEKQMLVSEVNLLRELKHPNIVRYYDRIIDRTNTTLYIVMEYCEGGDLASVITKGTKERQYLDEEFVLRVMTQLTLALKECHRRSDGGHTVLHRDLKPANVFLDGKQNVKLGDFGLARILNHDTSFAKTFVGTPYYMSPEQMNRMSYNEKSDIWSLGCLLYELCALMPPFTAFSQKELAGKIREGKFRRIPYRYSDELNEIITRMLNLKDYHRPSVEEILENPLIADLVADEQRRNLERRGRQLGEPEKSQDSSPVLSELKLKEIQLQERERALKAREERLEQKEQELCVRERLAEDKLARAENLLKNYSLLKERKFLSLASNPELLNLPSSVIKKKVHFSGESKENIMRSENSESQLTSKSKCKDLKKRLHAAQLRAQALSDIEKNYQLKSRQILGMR

[5] = target: T3, Serine/threonine-protein kinase Nek2 (Homo sapiens); conditions: at 1 µM
[6] = target: Serine/threonine-protein kinase Nek6 (Homo sapiens) (UniProt Q9HC98); conditions: at 0.1 µM
[7] = target: Serine/threonine-protein kinase Nek6 (Homo sapiens) (UniProt Q9HC98); conditions: at 1 µM
[8] = target: Serine/threonine-protein kinase Nek7 (Homo sapiens) (UniProt Q8TDX7); conditions: at 0.1 µM
[9] = target: Serine/threonine-protein kinase Nek7 (Homo sapiens) (UniProt Q8TDX7); conditions: at 1 µM
[10] = target: T4, Serine/threonine-protein kinase Nek9 (Homo sapiens) (UniProt Q8TD19); conditions: at 0.1 µM
T4 sequence (whole entry): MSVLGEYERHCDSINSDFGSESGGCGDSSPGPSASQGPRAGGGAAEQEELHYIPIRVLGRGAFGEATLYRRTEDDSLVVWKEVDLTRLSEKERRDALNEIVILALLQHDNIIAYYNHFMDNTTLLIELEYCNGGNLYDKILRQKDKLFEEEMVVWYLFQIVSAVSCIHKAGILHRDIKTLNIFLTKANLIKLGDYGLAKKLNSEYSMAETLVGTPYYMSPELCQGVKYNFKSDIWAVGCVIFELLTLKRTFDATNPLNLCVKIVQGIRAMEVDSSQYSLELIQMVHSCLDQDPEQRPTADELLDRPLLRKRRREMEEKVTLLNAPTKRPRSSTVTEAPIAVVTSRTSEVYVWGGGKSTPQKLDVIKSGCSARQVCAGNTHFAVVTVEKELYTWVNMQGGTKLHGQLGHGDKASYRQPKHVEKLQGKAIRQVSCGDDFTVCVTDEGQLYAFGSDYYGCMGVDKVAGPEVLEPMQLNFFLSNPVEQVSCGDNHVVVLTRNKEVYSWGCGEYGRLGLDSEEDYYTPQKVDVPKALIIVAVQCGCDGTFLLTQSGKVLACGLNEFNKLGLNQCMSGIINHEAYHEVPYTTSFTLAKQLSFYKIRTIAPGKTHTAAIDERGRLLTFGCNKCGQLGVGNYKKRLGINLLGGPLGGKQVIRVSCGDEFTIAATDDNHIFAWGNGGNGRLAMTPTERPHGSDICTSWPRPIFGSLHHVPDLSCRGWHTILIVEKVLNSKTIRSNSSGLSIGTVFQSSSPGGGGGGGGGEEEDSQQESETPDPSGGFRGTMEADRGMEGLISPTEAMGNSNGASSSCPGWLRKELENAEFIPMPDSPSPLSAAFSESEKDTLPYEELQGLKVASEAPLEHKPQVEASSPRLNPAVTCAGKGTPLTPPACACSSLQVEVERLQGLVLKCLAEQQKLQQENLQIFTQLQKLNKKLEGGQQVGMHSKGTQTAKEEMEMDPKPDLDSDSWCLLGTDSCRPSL

[11] = target: T4, Serine/threonine-protein kinase Nek9 (Homo sapiens); conditions: at 1 µM
[12] = target: Serine/threonine-protein kinase PLK1 (Homo sapiens) (UniProt P53350); conditions: at 0.1 µM
[13] = target: Serine/threonine-protein kinase PLK1 (Homo sapiens) (UniProt P53350); conditions: at 1 µM
[14] = target: T5, Dual specificity protein kinase TTK (Homo sapiens) (UniProt P33981); conditions: at 0.1 µM
T5 sequence (whole entry): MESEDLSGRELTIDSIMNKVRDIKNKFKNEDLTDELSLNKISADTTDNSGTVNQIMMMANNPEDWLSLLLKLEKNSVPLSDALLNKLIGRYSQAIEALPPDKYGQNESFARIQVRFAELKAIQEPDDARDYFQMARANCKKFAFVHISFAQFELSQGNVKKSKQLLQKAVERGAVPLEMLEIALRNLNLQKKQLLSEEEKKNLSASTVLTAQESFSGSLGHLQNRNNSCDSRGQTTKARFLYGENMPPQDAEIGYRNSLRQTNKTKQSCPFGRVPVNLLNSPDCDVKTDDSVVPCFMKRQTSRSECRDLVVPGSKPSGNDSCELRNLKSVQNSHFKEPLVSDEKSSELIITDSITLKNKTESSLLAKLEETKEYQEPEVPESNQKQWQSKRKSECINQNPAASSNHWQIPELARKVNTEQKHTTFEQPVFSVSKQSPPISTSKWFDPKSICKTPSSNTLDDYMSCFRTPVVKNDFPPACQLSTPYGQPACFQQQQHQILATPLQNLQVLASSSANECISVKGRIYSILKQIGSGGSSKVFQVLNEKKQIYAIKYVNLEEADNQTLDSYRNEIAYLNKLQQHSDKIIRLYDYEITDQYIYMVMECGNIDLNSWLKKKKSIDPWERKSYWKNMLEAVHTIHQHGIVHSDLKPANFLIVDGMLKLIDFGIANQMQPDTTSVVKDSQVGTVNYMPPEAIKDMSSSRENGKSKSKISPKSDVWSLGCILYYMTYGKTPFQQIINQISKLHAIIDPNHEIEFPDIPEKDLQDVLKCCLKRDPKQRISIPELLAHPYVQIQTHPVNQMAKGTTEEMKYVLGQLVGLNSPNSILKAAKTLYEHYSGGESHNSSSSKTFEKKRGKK

[15] = test system: T6, Receptor-type tyrosine-protein kinase FLT3 (Homo sapiens), P36888 [D835Y]; conditions: at 1 µM
T6 sequence (whole entry): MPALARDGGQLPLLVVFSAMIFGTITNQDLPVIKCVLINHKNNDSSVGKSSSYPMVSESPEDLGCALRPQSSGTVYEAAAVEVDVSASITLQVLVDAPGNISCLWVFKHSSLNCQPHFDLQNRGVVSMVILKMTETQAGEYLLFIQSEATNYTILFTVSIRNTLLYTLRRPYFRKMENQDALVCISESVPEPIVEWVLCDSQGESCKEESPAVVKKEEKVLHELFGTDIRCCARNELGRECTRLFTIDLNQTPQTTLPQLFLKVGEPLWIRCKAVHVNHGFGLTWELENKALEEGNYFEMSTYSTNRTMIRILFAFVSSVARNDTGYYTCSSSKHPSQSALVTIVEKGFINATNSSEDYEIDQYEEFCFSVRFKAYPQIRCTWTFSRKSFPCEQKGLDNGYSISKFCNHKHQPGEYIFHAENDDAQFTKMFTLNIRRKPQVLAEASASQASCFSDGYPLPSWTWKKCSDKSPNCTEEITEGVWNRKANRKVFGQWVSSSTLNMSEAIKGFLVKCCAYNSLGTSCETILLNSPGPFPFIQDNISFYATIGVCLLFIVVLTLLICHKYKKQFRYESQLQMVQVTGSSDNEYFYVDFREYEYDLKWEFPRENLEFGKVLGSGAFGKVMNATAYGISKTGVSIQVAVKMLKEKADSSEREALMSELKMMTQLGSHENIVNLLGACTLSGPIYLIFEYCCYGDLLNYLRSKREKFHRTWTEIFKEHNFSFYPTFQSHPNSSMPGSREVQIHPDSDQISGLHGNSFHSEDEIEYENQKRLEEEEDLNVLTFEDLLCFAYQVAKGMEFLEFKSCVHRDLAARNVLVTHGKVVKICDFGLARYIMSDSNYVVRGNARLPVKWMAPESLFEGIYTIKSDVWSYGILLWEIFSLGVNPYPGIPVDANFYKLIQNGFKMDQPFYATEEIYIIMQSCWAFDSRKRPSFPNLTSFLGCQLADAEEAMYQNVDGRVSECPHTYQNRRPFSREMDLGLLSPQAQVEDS

[16] = target: Vascular endothelial growth factor receptor 3 (Homo sapiens) (UniProt P35916); conditions: at 0.1 µM
[17] = target: Vascular endothelial growth factor receptor 3 (Homo sapiens) (UniProt P35916); conditions: at 1 µM
[18] = target: Macrophage colony-stimulating factor 1 receptor (Homo sapiens) (UniProt P07333); conditions: at 0.1 µM
[19] = target: Macrophage colony-stimulating factor 1 receptor (Homo sapiens) (UniProt P07333); conditions: at 1 µM
[20] = target: Tyrosine-protein kinase Fyn (Homo sapiens) (UniProt P06241); conditions: at 0.1 µM
Chain of Tyrosine-protein kinase Fyn (Homo sapiens) (P06241 2-537 limits assumed): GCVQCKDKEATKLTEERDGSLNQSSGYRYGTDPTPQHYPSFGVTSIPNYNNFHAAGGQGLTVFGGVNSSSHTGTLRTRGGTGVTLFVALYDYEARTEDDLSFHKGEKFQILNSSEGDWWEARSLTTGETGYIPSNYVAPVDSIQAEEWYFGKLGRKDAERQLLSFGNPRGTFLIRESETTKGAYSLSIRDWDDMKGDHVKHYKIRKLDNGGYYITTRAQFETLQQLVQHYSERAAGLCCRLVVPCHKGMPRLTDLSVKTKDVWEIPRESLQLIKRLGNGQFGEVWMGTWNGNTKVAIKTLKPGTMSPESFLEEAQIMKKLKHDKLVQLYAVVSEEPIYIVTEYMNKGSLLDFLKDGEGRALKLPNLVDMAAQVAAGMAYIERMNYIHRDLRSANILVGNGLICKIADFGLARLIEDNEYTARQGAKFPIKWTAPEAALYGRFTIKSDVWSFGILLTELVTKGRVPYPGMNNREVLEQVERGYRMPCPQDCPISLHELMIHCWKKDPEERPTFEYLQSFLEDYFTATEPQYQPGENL

Chain of Serine/threonine-protein kinase PLK1 (Homo sapiens) (P53350 whole entry): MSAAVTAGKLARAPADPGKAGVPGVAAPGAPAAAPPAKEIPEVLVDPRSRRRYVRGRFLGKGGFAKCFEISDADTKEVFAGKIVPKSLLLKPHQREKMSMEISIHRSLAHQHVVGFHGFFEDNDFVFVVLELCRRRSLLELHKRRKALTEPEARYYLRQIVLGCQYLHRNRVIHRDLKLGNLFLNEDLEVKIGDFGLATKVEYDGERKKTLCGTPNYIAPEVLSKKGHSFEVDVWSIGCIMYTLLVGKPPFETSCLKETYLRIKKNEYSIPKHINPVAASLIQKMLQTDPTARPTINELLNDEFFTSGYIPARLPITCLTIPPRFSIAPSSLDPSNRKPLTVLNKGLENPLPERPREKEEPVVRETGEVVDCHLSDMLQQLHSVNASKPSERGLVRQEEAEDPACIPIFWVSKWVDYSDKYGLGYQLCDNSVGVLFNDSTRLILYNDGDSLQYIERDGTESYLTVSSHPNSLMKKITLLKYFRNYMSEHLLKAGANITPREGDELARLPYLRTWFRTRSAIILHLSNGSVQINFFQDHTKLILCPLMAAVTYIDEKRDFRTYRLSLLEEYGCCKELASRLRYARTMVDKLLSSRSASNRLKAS
Chain of Serine/threonine-protein kinase Nek7 (Homo sapiens) (Q8TDX7 whole entry, looked up): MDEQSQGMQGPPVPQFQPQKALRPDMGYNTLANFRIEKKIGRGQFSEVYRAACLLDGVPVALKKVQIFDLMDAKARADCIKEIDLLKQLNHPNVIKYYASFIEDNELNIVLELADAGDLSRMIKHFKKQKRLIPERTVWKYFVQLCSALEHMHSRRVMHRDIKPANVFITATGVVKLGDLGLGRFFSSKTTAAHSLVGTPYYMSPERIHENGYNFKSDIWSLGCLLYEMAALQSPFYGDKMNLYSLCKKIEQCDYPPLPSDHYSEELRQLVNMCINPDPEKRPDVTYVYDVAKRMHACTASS
Chain of Macrophage colony-stimulating factor 1 receptor (Homo sapiens) (P07333 whole entry): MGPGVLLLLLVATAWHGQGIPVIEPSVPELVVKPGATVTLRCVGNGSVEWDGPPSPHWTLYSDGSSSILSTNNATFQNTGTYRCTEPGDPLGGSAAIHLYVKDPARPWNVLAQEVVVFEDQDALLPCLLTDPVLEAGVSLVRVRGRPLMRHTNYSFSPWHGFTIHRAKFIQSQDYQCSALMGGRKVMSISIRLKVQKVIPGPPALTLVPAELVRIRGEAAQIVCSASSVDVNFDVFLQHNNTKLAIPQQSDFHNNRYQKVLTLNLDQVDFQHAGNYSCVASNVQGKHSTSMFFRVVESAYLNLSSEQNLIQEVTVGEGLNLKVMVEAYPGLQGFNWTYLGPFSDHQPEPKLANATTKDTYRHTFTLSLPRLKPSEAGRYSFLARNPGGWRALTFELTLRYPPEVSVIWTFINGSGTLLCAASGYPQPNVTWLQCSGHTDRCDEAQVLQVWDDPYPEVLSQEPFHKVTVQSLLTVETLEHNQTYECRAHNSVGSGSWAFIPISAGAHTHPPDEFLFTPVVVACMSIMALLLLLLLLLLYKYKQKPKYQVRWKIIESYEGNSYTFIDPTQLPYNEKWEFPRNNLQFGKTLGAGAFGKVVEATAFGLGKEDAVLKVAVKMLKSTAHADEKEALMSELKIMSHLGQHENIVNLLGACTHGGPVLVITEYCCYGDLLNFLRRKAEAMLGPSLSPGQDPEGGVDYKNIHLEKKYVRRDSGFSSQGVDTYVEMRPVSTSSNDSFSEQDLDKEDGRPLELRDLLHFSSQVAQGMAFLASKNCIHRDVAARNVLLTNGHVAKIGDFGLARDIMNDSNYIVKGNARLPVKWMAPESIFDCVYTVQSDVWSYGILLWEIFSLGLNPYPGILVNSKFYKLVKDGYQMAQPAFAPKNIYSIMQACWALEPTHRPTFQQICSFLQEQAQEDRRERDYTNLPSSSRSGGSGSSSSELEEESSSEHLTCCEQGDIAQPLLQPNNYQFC
Chain of Serine/threonine-protein kinase Nek6 (Homo sapiens) (Q9HC98 whole entry): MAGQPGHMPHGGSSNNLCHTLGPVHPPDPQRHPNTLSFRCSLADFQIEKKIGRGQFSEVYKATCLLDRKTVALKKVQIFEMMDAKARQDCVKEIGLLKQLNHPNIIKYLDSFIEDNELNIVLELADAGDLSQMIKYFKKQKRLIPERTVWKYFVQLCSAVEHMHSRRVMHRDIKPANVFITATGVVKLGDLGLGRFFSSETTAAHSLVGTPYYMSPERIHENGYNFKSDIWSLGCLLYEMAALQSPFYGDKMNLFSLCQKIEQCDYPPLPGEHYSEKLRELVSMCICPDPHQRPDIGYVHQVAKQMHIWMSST
Chain of Vascular endothelial growth factor receptor 3 (Homo sapiens) (P35916 whole entry): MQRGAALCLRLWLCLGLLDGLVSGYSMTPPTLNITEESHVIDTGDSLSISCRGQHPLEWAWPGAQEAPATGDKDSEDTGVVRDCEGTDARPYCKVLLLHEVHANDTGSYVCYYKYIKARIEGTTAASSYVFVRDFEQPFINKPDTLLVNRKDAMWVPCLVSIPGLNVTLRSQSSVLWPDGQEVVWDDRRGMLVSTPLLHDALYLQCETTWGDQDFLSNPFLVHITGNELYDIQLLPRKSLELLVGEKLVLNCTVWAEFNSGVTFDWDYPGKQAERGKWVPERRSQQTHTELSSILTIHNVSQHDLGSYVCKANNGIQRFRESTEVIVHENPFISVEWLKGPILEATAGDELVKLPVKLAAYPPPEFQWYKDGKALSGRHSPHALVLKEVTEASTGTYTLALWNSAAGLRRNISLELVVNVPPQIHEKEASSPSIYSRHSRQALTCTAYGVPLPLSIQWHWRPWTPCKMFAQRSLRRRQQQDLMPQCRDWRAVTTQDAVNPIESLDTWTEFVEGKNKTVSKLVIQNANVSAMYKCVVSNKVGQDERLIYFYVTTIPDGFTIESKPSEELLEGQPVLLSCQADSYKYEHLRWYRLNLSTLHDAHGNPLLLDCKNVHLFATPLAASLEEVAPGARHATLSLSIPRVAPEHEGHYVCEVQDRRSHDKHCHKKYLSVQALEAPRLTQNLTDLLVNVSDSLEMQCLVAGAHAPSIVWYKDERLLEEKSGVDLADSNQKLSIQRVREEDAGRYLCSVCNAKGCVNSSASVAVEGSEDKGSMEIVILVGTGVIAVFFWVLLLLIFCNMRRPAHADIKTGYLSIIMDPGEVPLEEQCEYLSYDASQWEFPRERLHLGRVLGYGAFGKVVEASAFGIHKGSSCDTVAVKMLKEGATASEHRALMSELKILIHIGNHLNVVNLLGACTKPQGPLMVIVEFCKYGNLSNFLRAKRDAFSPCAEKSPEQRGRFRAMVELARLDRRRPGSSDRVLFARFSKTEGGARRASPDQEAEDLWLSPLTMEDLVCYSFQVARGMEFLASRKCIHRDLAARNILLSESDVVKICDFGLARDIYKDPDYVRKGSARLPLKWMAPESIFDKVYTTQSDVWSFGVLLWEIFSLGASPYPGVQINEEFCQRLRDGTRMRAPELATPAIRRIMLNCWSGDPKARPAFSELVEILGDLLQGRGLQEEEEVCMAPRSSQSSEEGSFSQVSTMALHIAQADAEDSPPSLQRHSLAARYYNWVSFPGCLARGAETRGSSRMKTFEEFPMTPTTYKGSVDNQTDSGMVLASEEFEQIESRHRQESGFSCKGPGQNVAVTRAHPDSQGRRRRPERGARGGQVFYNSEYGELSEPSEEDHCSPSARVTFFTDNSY

| Structure (SMILES) | inhibition [1] [%] | inhibition [2] [%] | inhibition [3] [%] | inhibition [4] [%] | inhibition [5] [%] | inhibition [6] [%] | inhibition [7] [%] | inhibition [8] [%] | inhibition [9] [%] | inhibition [10] [%] | inhibition [11] [%] | inhibition [12] [%] | inhibition [13] [%] | inhibition [14] [%] | inhibition [15] [%] | inhibition [16] [%] | inhibition [17] [%] | inhibition [18] [%] | inhibition [19] [%] | inhibition [20] [%] |
| --- | --- | --- | --- | --- | --- | --- | --- | --- | --- | --- | --- | --- | --- | --- | --- | --- | --- | --- | --- | --- |
| CCOc1ccc2c(-c3ccnc(Nc4cccc(C(F)(F)F)c4)n3)cnn2n1 | 12.1 | 2.34 | 1.31 | 0.57 | 1.02 | 0.83 | 2.66 | 1.88 | 0.03 | 7.49 | 4.9 | 0.64 | 1.39 | 3.43 | 5.75 | 2.01 | 3.46 | -2.9 | 14.1 | 1.07 |
| CS(=O)(=O)CCNCc1ccc(-c2ccc3ncnc(Nc4ccc(OCc5ccccc5)c(C(F)(F)F)c4)c3c2)o1 | 5.28 | 1.71 | 1.9 | 4.27 | 5.33 | 0.91 | -0.61 | 2.28 | 4.17 | 7.54 | 7.1 | 3.58 | 1.98 | 9.3 | -2.7 | 1.59 | 1.31 | -3.68 | 1.56 | 1.63 |
